The values that follow come from PubChem BioAssay AID1645838 (ICCB-Longwood Screening Facility, Harvard Medical School, 2021).

A short description of the assay: modulators of mitochondrial supercomplex assembly, cell-based, luminescence, Hoechst nuclei count (AID 1645838).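 As to all read-outs here: control cybrid cells.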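 As to z-score: higher means more mitochondrial supercomplex formation.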 The conditions noted are these: Cells, luminescence/Hoechst cell count ratio, supercomplex reporter; for z-score: stronger effect = higher value; for cell count: measured here: cell number, Hoechst nuclei count.
Setting [1] is: library stock concentration (final well concentration not given) 80 uM.
Where [2] appears, read: library stock concentration (final well concentration not given) 400 uM.
Where [3] appears, read: library stock concentration (final well concentration not given) 2 mM.
[4] abbreviates: library stock concentration (final well concentration not given) 10 mM.
Setting [5] is: library stock concentration (final well concentration not given) 46 uM.
Setting [6] is: library stock concentration (final well concentration not given) 278 uM.

Out of some 2,000 compounds screened, about 100 (5%) were called active. Rule as the data show it: active = z-score above about 2; inactive = the rest. Many of the other results were omitted from the sample, so actives are more common in it than they were. Residues, ends and D or L forms follow the SMILES beside them. *: point of attachment. Cbz = O=C(OCc1ccccc1)*

For the compound `CCCCC[C@H](O)/C=C/[C@H]1CCC(=O)[C@@H]1C/C=C\CCCC(=O)O`, the z-score was 0.602 (inactive) and the cell count came out at 5430.
As to `CCC(NC(=O)c1c(C)c(-c2ccccc2)nc2ccccc12)c1ccccc1` (stereo not drawn), the z-score reads like this: under setting [1], -0.542 (inactive); under setting [2], -0.315 (inactive); under setting [3], -0.402 (inactive); under setting [4], -0.409 (inactive). Also, the cell count worked out at 7010 under setting [1], 6770 under setting [2], 6520 under setting [3] and 5870 under setting [4].
Take `Cc1c(Cc2ccc3ccccc3n2)c2cc(F)ccc2n1CC(=O)O`: the z-score is, setting by setting: under setting [1], -0.574 (inactive); under setting [2], -0.436 (inactive); under setting [3], -0.171 (inactive); under setting [4], -0.183 (inactive). The cell count under setting [1] came to 6030, the cell count under setting [2] came to 6070, the cell count under setting [3] worked out at 6110 and the cell count under setting [4] came out at 5700.
Take `Cc1c(-c2ccc(-c3ccccc3F)cc2)nc2ccc(F)cc2c1C(=O)O`: where the note is “library stock 10 mM”, the outcome was “inactive; censored for cell count”. Further, the z-score runs as follows: under setting [1], -0.011 (inactive); under setting [2], 9.53 (active); under setting [3], 9.71 (active). Besides, the cell count under setting [1] was found to be 5350, the cell count under setting [2] was determined as 2330 and the cell count under setting [3] is 1790.
In the case of `O=C(O)CCC/C=C/C[C@@H]1[C@@H](CC[C@@H](O)CCc2ccccc2)[C@H](O)C[C@@H]1O`, the z-score was -0.13 (inactive) and the cell count is 5360.
Taken in the same sequence, the figures for `Nc1ccccc1NC(=O)CCCCCCC(=O)Nc1ccccc1` were 0.265 (inactive) and 5570.
As to `O=C(CCCCCCC(=O)Nc1ccccc1)NO`, the z-score was 0.328 (inactive) and the cell count was determined as 5300. Also, under “library stock 10 mM”, the outcome was “inactive; censored for cell count”. For the same compound, under setting [1], the z-score is 0.428 (inactive) and the cell count was 5490. Under setting [2], the z-score is 2.1 (active) and the cell count came out at 4770. For the same compound, under setting [3], the z-score is 10.2 (active) and the cell count amounted to 3220.
As for `CC(C)(C)C(=O)Nc1ccccc1`, the z-score was -0.189 (inactive) and the cell count was determined as 5010.
On the same counts, the results for `CCCCCCCCCCCCCCCCSC[C@H](COP(=O)([O-])OCC[N+](C)(C)C)NC(=O)CCCCCCCCCCCCCCC` are -0.387 (inactive) and 5820.
Consider `C#CCC(Cc1cnc2nc(N)nc(N)c2n1)c1ccc(C(=O)NC(CCC(=O)O)C(=O)O)cc1` (stereo not drawn), for which the outcome is “inactive; censored for cell count” (library stock 278 µM), “inactive; censored for cell count” (library stock 1.67 mM) and “inactive; censored for cell count” (library stock 10 mM). Moreover, under setting [5], the z-score is 1.41 (inactive). For the same compound, under setting [5], the cell count was 2070.
Regarding `CCCCCCCCCCCCCCC(=O)N[C@H]1CCOC1=O`, the outcome was “inactive; censored for cell count”.
Take `CSCCC(NC(=O)C(CC(C)C)NC(=O)CNC(=O)C(NC(=O)C(Cc1ccccc1)NC(=O)C(CO)NC(=O)C(CC(=O)O)NC(=O)[C@H](NC(=O)C(CCCCN)NC(=O)C(N)Cc1cnc[nH]1)C(C)O)C(C)C)C(N)=O` (stereo partly drawn): the z-score runs as follows: under setting [1], -0.214 (inactive); under setting [2], -0.449 (inactive); under setting [3], -0.151 (inactive); under setting [4], -0.389 (inactive). Besides, the cell count runs as follows: under setting [1], 6630; under setting [2], 6610; under setting [3], 6500; under setting [4], 6040.
Consider `Cn1ncnc1C1c2n[nH]c(=O)c3cc(F)cc(c23)NC1c1ccc(F)cc1` (stereo not drawn), for which the outcome (library stock 10 mM) was “inactive; censored for cell count”. Moreover, the z-score under setting [1] is 1.87 (inactive), the z-score under setting [2] is 3.69 (active) and the z-score under setting [3] was 6.89 (active). In addition, the cell count runs as follows: under setting [1], 3700; under setting [2], 2650; under setting [3], 1700.
On to `CC#C[C@]1(O)CC[C@@H]2[C@@H]3CCC4=CC(=O)CCC4=C3C(c3ccc(N(C)C)cc3)C[C@@]21C` (stereo partly drawn), for which the z-score by setting is: under setting [1], -0.535 (inactive); under setting [2], -0.414 (inactive); under setting [3], -0.596 (inactive); under setting [4], -0.985 (inactive). Besides, the cell count was found to be 5620 under setting [1], 5640 under setting [2], 5480 under setting [3] and 4850 under setting [4].
As to `Cc1cc(C)cc(NC(=O)Nc2ccc(S(N)(=O)=O)cc2)c1`, the z-score under setting [1] was -0.282 (inactive), the z-score under setting [2] was -0.269 (inactive), the z-score under setting [3] is -0.436 (inactive) and the z-score under setting [4] was -0.561 (inactive). In addition, the cell count runs as follows: under setting [1], 5270; under setting [2], 5260; under setting [3], 5280; under setting [4], 5230.
`CCCCCC(=O)CC[C@H]1[C@H](O)CC(=O)[C@@H]1C/C=C\CCCC(=O)O`: the z-score is 0.0242 (inactive) and the cell count amounted to 5260.
In the case of `CCCCC[C@@H](O)CC[C@H]1[C@H](O)CC(=O)[C@@H]1CCCCCCC(=O)O`, the z-score is 0.414 (inactive) and the cell count was 5360.
Taken in the same sequence, the figures for `CCCCCC(=O)CC[C@H]1[C@H](O)CC(=O)[C@@H]1CCCCCCC(=O)O` were 3.62 (active) and 3870.
On the same counts, the results for `CCCCC[C@H](O)/C=C/[C@@H]1[C@@H](C/C=C\CCCC(=O)NCCO)[C@@H](O)C[C@H]1O` are -0.4 (inactive) and 5500.
As to `COc1ccc(C2(O)CCC(N3CCC(NC(=O)CNC(=O)c4cccc(C(F)(F)F)c4)C3)CC2)cn1` (stereo not drawn), the z-score is, setting by setting: under setting [1], 0.226 (inactive); under setting [2], 0.00991 (inactive); under setting [3], -0.208 (inactive); under setting [4], -0.124 (inactive). The cell count turned out to be 5820 under setting [1], 5470 under setting [2], 6300 under setting [3] and 5360 under setting [4].
`CC(C)CC(C=O)NC(=O)C(CC(C)C)NC(=O)C(CC(C)C)NC(=O)OCc1ccccc1` (stereo not drawn) (Cbz-Leu-Leu-Leu-aldehyde; configuration not given here): the outcome (library stock 1.67 mM) is “inactive; censored for cell count” and the outcome (library stock 10 mM) was “inactive; censored for cell count”. For the same compound, the z-score reads like this: under setting [5], -0.417 (inactive); under setting [6], -0.122 (inactive). The cell count reads like this: under setting [5], 6590; under setting [6], 5640.
For the compound `Cc1cc(N2CCOCC2)cc2[nH]c(-c3c(NCC(O)c4cccc(Cl)c4)cc[nH]c3=O)nc12` (stereo not drawn), the z-score was 0.23 (inactive) under setting [1], 0.0421 (inactive) under setting [2], 0.963 (inactive) under setting [3] and 5.5 (active) under setting [4]. In addition, the cell count runs as follows: under setting [1], 5280; under setting [2], 5710; under setting [3], 4590; under setting [4], 1770.
`CCCCC[C@H](O)/C=C/[C@H]1[C@H](O)CC(=O)[C@@H]1C/C=C/CCCC(=O)O`: the z-score is 0.327 (inactive) and the cell count was 4880.
`CC(C)=CCC/C(C)=C/CC/C(C)=C/CC[C@]1(C)CCc2c(C)c(O)c(C)c(C)c2O1`: the z-score was -0.823 (inactive) and the cell count stood at 5060.
Turning to `NS(=O)(=O)OCC1CC(n2ccc3c(NC4CCc5ccccc54)ncnc32)CC1O` (stereo not drawn), the outcome by setting is: (library stock 1.67 mM) “inactive; censored for cell count”; (library stock 10 mM) “inactive; censored for cell count”. In addition, the z-score by setting is: under setting [5], 1.02 (inactive); under setting [6], 4.89 (active). Besides, the cell count was found to be 5390 under setting [5] and 2380 under setting [6].
For the compound `CCCCC[C@H](O)/C=C/[C@H]1CC[C@@H](O)[C@@H]1C/C=C\CCCC(=O)O`, the z-score was -0.672 (inactive) and the cell count is 5720.
Taken in the same sequence, the figures for `NCc1cccc2ccncc12` were -0.00644 (inactive) and 5160.
